Results as given in PubChem BioAssay AID1159580 (chemical genetic matrix, 2015).
About 2,000 (36%) of roughly 5,500 compounds were called active. Not shown: some 18% with an inconclusive outcome. Cut-off read from the data, not from the text of the source: active = normalized growth mostly below about 0.91 (no sharp cut-off); inconclusive = no clear call, values can overlap the other calls; inactive = mostly above about 0.92. The list shows a part of the results.

Assay: chemical genetic growth profiling, strain panel (AID 1159580);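 note: tested at 20 µM; growth read once vehicle control cultures reached saturation at 30 °C; 1 = growth at the plate median or of vehicle wells; lower values mean less growth of the strain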
Settings: S. cerevisiae deletion strains, growth OD
[1] = locus YCL061C, strain MRC1, stronger effect = lower value
[2] = locus YJL187C, strain SWE1, stronger effect = lower value

Measured: normalized growth

Cc1ccc(-c2nc3ccc(C)cn3c2CC(=O)N(C)C)cc1
inactive: locus YAL021C, strain ccr4, stronger effect = lower value 1.06 | locus YAL026C, strain drs2, stronger effect = lower value 1.01 | locus YAL030W, strain snc1, stronger effect = lower value 1.02 | locus YBL061C, strain skt5, stronger effect = lower value 0.998 | locus YBR009C, strain hhf1, stronger effect = lower value 1.02 | locus YBR023C, strain chs3, stronger effect = lower value 0.989 | locus YBR171W, strain sec66, stronger effect = lower value 1.04 | locus YBR231C, strain swc5, stronger effect = lower value 0.966 | locus YBR279W, strain paf1, stronger effect = lower value 0.993 | locus YCL011C, strain gbp2, stronger effect = lower value 1.01 | locus YCL016C, strain dcc1, stronger effect = lower value 0.987 | [1] 1.02 | locus YCL069W, strain vba3, stronger effect = lower value 1.02 | locus YCR088W, strain abp1, stronger effect = lower value 1.03 | locus YDL005C, strain med2, stronger effect = lower value 1.01 | locus YDL040C, strain nat1, stronger effect = lower value 1 | locus YDR001C, strain nth1, stronger effect = lower value 1.02 | locus YDR069C, strain doa4, stronger effect = lower value 1.01 | locus YDR137W, strain rgp1, stronger effect = lower value 1.05 | locus YDR159W, strain sac3, stronger effect = lower value 0.96 | locus YDR195W, strain ref2 1 | locus YDR297W, strain sur2, stronger effect = lower value 1 | locus YDR334W, strain swr1, stronger effect = lower value 1.02 | locus YDR335W, strain msn5, stronger effect = lower value 0.991 | locus YDR392W, strain spt3, stronger effect = lower value 0.939 | locus YEL003W, strain gim4, stronger effect = lower value 1.01 | locus YEL037C, strain rad23, stronger effect = lower value 1.01 | locus YEL061C, strain CIN8 (second series), stronger effect = lower value 1.01 | locus YER015W, strain faa2, stronger effect = lower value 1.02 | locus YER016W, strain bim1, stronger effect = lower value 1.01 | locus YER111C, strain swi4, stronger effect = lower value 1.03 | locus YER155C, strain BEM2 (second series), stronger effect = lower value 0.998 | locus YFR010W, strain ubp6, stronger effect = lower value 1.02 | locus YGL167C, strain pmr1, stronger effect = lower value 0.996 | locus YGL173C, strain kem1, stronger effect = lower value 1.01 | locus YGL227W, strain vid30, stronger effect = lower value 1.01 | locus YGL240W, strain doc1, stronger effect = lower value 1.09 | locus YGL253W, strain hxk2, stronger effect = lower value 0.999 | locus YHR013C, strain ard1, stronger effect = lower value 1.06 | locus YHR027C, strain rpn1, stronger effect = lower value 0.981 | locus YHR142W, strain chs7, stronger effect = lower value 1.03 | locus YJL092W, strain hpr5, stronger effect = lower value 1.02 | locus YJL095W, strain BCK1 (second series), stronger effect = lower value 1.01 | locus YJL115W, strain asf1, stronger effect = lower value 1.02 | locus YJL129C, strain trk1, stronger effect = lower value 1 | locus YJL154C, strain vps35, stronger effect = lower value 1.02 | locus YJL164C, strain tpk1, stronger effect = lower value 1.01 | locus YJL166W, strain qcr8, stronger effect = lower value 1.03 | [2] 1.01 | locus YKL160W, strain elf1, stronger effect = lower value 0.997 | locus YKR026C, strain gcn3, stronger effect = lower value 1.02 | locus YKR091W, strain srl3, stronger effect = lower value 1.03 | locus YLL001W, strain dnm1, stronger effect = lower value 0.988 | locus YLL026W, stronger effect = lower value 0.999 | locus YLL041C, strain sdh2, stronger effect = lower value 1.01 | locus YLR027C, strain aat2, stronger effect = lower value 1.02 | locus YLR221C, strain rsa3, stronger effect = lower value 0.974 | locus YLR258W, strain gsy2, stronger effect = lower value 1.03 | locus YLR262C, strain YPT6 (second series), stronger effect = lower value 1.01 | locus YLR320W, strain mms22, stronger effect = lower value 0.991 | locus YLR342W, strain FKS1, stronger effect = lower value 0.987 | locus YLR357W, strain rsc2, stronger effect = lower value 1.01 | locus YLR370C, strain arc18, stronger effect = lower value 0.978 | locus YLR384C, strain iki3, stronger effect = lower value 0.975 | locus YML120C, strain ndi1, stronger effect = lower value 0.984 | locus YMR058W, strain fet3, stronger effect = lower value 1.02 | locus YMR125W, strain sto1, stronger effect = lower value 1.03 | locus YMR129W, stronger effect = lower value 0.978 | locus YMR205C, strain PFK2, stronger effect = lower value 1 | locus YMR231W, strain pep5, stronger effect = lower value 1.02 | locus YNL071W, strain lat1, stronger effect = lower value 1.03 | locus YNL209W, strain ssb2, stronger effect = lower value 0.995 | locus YNL248C, strain rpa49, stronger effect = lower value 1.02 | locus YNL322C, strain KRE1 (second series), stronger effect = lower value 1.03 | locus YNR049C, strain mso1, stronger effect = lower value 0.986 | locus YOR001W, strain rrp6, stronger effect = lower value 0.951 | locus YOR070C, strain gyp1, stronger effect = lower value 0.988 | locus YOR080W, strain dia2, stronger effect = lower value 0.998 | locus YOR083W, strain WHI5, stronger effect = lower value 0.969 | locus YOR106W, strain vam3, stronger effect = lower value 1.08 | locus YOR265W, strain rbl2, stronger effect = lower value 0.969 | locus YOR270C, strain vph1, stronger effect = lower value 1.07 | locus YOR290C, strain snf2, stronger effect = lower value 1.03 | locus YPL051W, strain arl3, stronger effect = lower value 1.02 | locus YPL078C, strain atp4, stronger effect = lower value 1.03 | locus YPL106C, strain sse1, stronger effect = lower value 1.12 | locus YPL240C, strain hsp82, stronger effect = lower value 0.982

COc1ccc([N+](=O)[O-])c(OC)c1C(N)=O
inactive: locus YAL013W, strain DEP1, stronger effect = lower value 1.02 | locus YBR229C, strain ROT2, stronger effect = lower value 1.03 | [1] 1.06 | locus YDL101C, strain DUN1, stronger effect = lower value 1.06 | locus YDR150W, strain NUM1, stronger effect = lower value 1.04 | locus YEL061C, strain CIN8, stronger effect = lower value 0.995 | locus YGR078C, strain PAC10, stronger effect = lower value 1.04 | locus YHR030C, strain SLT2, stronger effect = lower value 1.11 | locus YHR087W, strain rtc3, stronger effect = lower value 0.964 | [2] 1.02 | locus YJR043C, strain POL32, stronger effect = lower value 1.06 | locus YJR075W, strain HOC1, stronger effect = lower value 1.02 | locus YLR039C, strain RIC1, stronger effect = lower value 1.03 | locus YLR058C, strain SHM2 (second series), stronger effect = lower value 0.997 | locus YLR085C, strain ARP6, stronger effect = lower value 1.03 | locus YLR262C, strain YPT6, stronger effect = lower value 0.989 | locus YML094W, strain GIM5, stronger effect = lower value 0.98 | locus YMR219W, strain ESC1, stronger effect = lower value 1.02 | locus YMR263W, strain SAP30, stronger effect = lower value 1.02 | locus YNL153C, strain GIM3, stronger effect = lower value 1.04 | locus YNL298W, strain CLA4 (second series), stronger effect = lower value 1.02 | locus YNL322C, strain KRE1, stronger effect = lower value 1.01 | locus YNR030W, strain Alg12, stronger effect = lower value 1.03 | locus YPL055C, strain LGE1, stronger effect = lower value 1.01 | locus YPL241C, strain CIN2, stronger effect = lower value 1.02 | locus YPR135W, strain CTF4, stronger effect = lower value 1.12
